Bioassay records as filed in PubChem.
TSHR antag = antagonists of human thyroid stimulating hormone receptor. P16473. TSHR-expressing cells, TSH-stimulated cAMP HTRF, 2 h; stronger effect = lower value. activity change, negative = inhibition, % at 11.5 µM. 0.2% of 330,000 active. AID 504810;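 active = activity change below a set negative limit, meaning inhibition stronger than a set level, cut at about -70% in these data; inconclusive = activity change between two set negative limits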; also: % is scaled to controls: 0 for no effect and ±100 for the full control effect
Target sequence (P16473 whole entry, looked up): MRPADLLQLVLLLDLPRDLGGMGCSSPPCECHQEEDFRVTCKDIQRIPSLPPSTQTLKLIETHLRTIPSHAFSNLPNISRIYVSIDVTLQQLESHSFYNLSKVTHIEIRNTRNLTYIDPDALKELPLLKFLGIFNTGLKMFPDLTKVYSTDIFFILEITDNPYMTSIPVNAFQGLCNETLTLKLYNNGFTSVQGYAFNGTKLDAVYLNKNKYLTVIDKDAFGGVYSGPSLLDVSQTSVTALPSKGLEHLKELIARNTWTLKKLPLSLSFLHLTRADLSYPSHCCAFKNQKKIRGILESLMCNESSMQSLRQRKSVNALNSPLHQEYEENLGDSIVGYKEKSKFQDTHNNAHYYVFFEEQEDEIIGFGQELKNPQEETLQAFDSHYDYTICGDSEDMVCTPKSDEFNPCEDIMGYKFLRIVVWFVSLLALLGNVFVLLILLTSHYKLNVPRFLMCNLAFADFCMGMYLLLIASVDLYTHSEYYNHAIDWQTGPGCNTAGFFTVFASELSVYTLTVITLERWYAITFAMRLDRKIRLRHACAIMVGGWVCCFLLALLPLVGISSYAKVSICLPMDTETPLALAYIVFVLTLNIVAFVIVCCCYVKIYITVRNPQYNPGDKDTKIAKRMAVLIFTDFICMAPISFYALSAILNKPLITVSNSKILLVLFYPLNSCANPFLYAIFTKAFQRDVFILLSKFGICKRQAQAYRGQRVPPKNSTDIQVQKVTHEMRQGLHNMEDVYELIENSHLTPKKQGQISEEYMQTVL
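Read-out is FRET at 665 nm (cryptate excitation 337 nm) from a cryptate-tagged anti-cAMP antibody, competed by cell cAMP against cAMP-d2. Compounds are tested on freshly harvested TSHR cells challenged with 4nM TSH (EC80) for 2 hours at 37 deg C.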
B2AR arrestin = agonists driving beta-arrestin recruitment to human beta2-adrenergic receptor; P07550; beta-arrestin recruitment to beta2AR, cell-based reporter; Potency, µM (titrated, usually from 46.1 µM), for the others: at the top dose activation, most hits filed as activators; 0.02% of 330,000 active; AID 492947; active = well fitted activation curve with a large enough effect; inconclusive = small, poorly fitted or top-dose-only effect;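 also: potency is read from the fitted curve at half-maximal effect; 0% = DMSO controls and full agonism = EC100 isoproterenol or metaproterenol; nearly all actives have a fitted effect of over 65% in size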
D3 antag = D3 dopamine receptor (human) antagonism; max response, negative = inhibition, %; P35462; 2.5% of 360,000 active; D3R cells, DiscoveRx beta-arrestin luminescence, antagonist mode; stronger effect = lower value; in the data active = max response below about -50%; inconclusive = no clear call, values can overlap the other calls; also: % is scaled to controls: 0 for no effect and ±100 for the full control effect
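Cells plated overnight at 1500 cells/well, then exposed to library compounds with dopamine controls for 90 minutes at 37 degrees C. DiscoveRx reagent added for 30–60 minutes at room temperature; luminescence read, quantitative HTS format.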
D3 ag = activates the human D3 dopamine receptor | P35462 | D3R DiscoveRx beta-arrestin cells, luminescence, 90 min | max activation, % | 0.58% of 410,000 active | AID 652048; in the data active = max activation above about 30%; also: 0% is about no effect
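Agonist mode: compounds and dopamine controls were applied to plated cells for 90 min at 37 degrees C after an overnight attachment at 1500 cells/well. Luminescent read-out followed 30 - 60 minutes at room temperature with DiscoveRx detection reagent.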
Starred values were filed as active, the others as inactive; ? = inconclusive; · = no result shown. The list is not random: actives were taken first. Their share in the collection is about 2.9%.

SMILES	TSHR antag	B2AR arrestin	D3 antag	D3 ag
Cc1cccc(-c2nc(C)c(CCNC(=O)C(=O)Nc3ccccc3C#N)s2)c1	·	·	·	7
O=C(NCCn1cc(SCc2ccccc2F)c2ccccc21)c1cccs1	·	·	·	-3
CC(CN1CCCCC1)OC(=O)c1ccc(Cl)cc1Cl (centres undefined)	3	0%	?	-16
O=C(Oc1cccc2cccnc12)c1cccc(N2C(=O)C3C4CCC(C4)C3C2=O)c1 (centres undefined)	-3	13%	-88*	-11
Oc1ccc(/C=N/NC(=S)Nc2cccnc2)c(O)c1O	-2	0%	1	37*
O=C(CSc1nc2ccccc2s1)N/N=C/c1cc([N+](=O)[O-])ccc1O	9	-1%	-61*	-8
CCOC(=O)C1=C(CN2CCN(c3ccc(Cl)cc3)CC2)NC(=O)NC1c1ccc(OC)cc1 (centres undefined)	·	·	·	-18
C=C1C(=O)C=C2CN(C(=O)c3ccccc3)[C@@](Cc3ccc(F)cc3)(C(=O)OC)[C@@H]12	-18	-2%	-99*	-31
O=C(NCCN1CCN(c2ccccc2)CC1)c1cccn2c(=O)c3ccccc3nc12	-6	0%	10	0
COc1ccc(-c2csc(NC(=O)c3ccccc3NS(=O)(=O)c3ccc(C)cc3)n2)cc1	-82*	0%	6	8
C/C(N)=N\S(=O)(=O)c1ccc(Cl)cc1	8	0%	4	-2
COCCNCCCCOc1c(Cl)cc(C)cc1Br	0	0%	-84*	-4
CCOC(=O)C1=C(CSc2nc3c(cc2C#N)CN(C)CC3)OC(N)=C(C#N)C1c1ccccc1 (centres undefined)	-9	0%	-24	-9
Cc1cc(Cl)ccc1NC(=O)Cn1nc(C)c2c(C)n(-c3ccccc3)nc2c1=O	·	·	·	-5
CC(=O)N1CCc2c(sc(NC(=O)c3ccc([N+](=O)[O-])o3)c2C(N)=O)C1	·	·	-91*	-9
Cc1ccc2nc(C(C)(C)C)c(Cc3ccsc3)n2c1	·	·	-107*	-9
COc1ccc(CCN(C)CCCC(C#N)(c2ccc(OC)c(OC)c2)C(C)C)cc1OC (centres undefined)	·	·	-88*	·
COc1ccc(C2=NC(C)(C)N(CC(=O)Nc3ccc(F)c(F)c3)C2=O)cc1	·	·	·	4
CCOC(=O)c1sc(NC(=O)/C=C/c2cnn(C)c2C)c(C(=O)OC(C)C)c1C	0	0%	9	35*
O=C(C1CCC1)N1CCN(c2ccnc3cc(Cl)ccc23)CC1	-1	-1%	28	19
O=S1(=O)CC(N2CCN(CC3CC3)CC2)CN1Cc1cn(Cc2ccccc2C(F)(F)F)nn1 (centres undefined)	·	·	9	-5
O=C(CSc1nccn1-c1ncc(C(F)(F)F)cc1Cl)c1ccc(Cl)cc1	6	0%	-107*	1
CCN1CCN(c2cc(C)c3cc(NC(=S)NCCCN4CCc5ccccc5C4)ccc3n2)CC1	12	-1%	-87*	-20
COc1ccccc1N1CCN(CCCCN2C(=O)c3ccccc3C2=O)CC1	-19	·	-107*	-7
Cc1cccc(-c2nc3c4ccccc4n(Cc4cccc(Cl)c4)c(=O)n3n2)c1	·	·	·	-6
SMILES	TSHR antag	B2AR arrestin	D3 antag	D3 ag
C[C@H](CO)N1C[C@H](C)[C@@H](CN(C)CC2CCCCC2)Oc2ccc(NC(=O)Cn3cnnn3)cc2C1=O	3	0%	12	35*
O=C(NCCN1CCOCC1)c1cc2sccc2n1Cc1ccc(Cl)cc1	-6	0%	-96*	-34
CCOc1ccnc2c1c(=O)n(Cc1cc(OC)cc(OC)c1)c(=O)n2C	-140*	0%	2	1
CC1=CC(=C(C#N)c2nc3ccccc3s2)C=C(C)N1Cc1ccco1	-4	-3%	-56*	-18
O=C(Cc1ccccc1)N[C@@H]1c2ccccc2CC[C@@H]1OCc1ccccc1	-1	0%	-90*	-20
N#C/C(=C/C1=C(N2CCOCC2)C(=C/c2cccc([N+](=O)[O-])c2)/CC1)C(=O)Nc1ccccc1F	·	·	-17	39*
COc1ccc(-c2cnc(C)o2)cc1S(=O)(=O)Nc1ccc(C)c(F)c1	·	·	·	-3
CCOC(=O)C1(CCOc2ccccc2)CCN(Cc2cc(OC)ccc2OC)CC1	-2	-1%	-20	-19
CC(CC(=O)Nc1ccc(Cl)c([N+](=O)[O-])c1)c1ccccc1 (centres undefined)	-5	0%	-57*	-16
Brc1ccc(/C=N/Nc2nc3ccccc3o2)cc1	-14	4%	?	-12
CCc1cc(=O)oc2cc(C)cc(OCC(=O)NC3CCN(Cc4ccccc4)CC3)c12	7	0%	?	-1
Cc1c(NC(=O)c2ccc(-c3ccc(F)cc3)o2)cccc1-c1nc2ncccc2o1	·	·	·	-16
COc1ccc(Cc2nnc(NC(=O)c3ccc(OC)c(OC)c3)s2)cc1OC	-5	0%	7	42*
Cc1ccc(N2CCN(CCCN3C(=O)C4CCCN4C3=O)CC2)cc1 (centres undefined)	2	0%	-27	-15
Cc1onc(-c2c(Cl)cccc2Cl)c1C(=O)c1c[nH]c(C(=O)NCCCN2CCOCC2)c1	50	0%	-54*	-1
Cn1c(-c2ccccc2)cnc1N	-18	0%	-117*	-3
Cc1ncc(CO)c(CN)c1O	·	·	·	-17
CCOc1ccccc1-n1nnc(S(=O)(=O)c2ccc(C)cc2)c1N	·	·	·	12
Cc1c(C(=O)NCCc2ccc(S(N)(=O)=O)cc2)sc2nc3n(c(=O)c12)CCCC3	·	·	·	6
O=C(/C(=C/c1ccc(Cl)cc1)c1nc2ccccc2[nH]1)c1cccs1	16	-1%	-65*	-14
Cc1ccc(C(=O)/C=C\NCc2ccccc2)cc1	19	-2%	6	8
CCOc1ccccc1C(=O)NCCCCNC(=O)c1ccccc1OCC	·	·	6	2
COc1cc(C(=O)NC2CC(=O)N(c3cccc(F)c3)C2)cc(OC)c1OC (centres undefined)	·	·	·	11
CCOC(=O)N1CCC(NCCNC(=O)c2ccccc2)CC1	8	0%	-73*	-2
CCC1=NN(C(=O)C(=O)Nc2ccccc2OC)C(O)(C(F)(F)F)C1 (centres undefined)	4	0%	21	-21
CCS(=O)(=O)c1nc(S(=O)(=O)c2ccc(Cl)cc2)c(N2CCN(C)CC2)s1	53	0%	-75*	-20
CCc1ccc(NS(=O)(=O)c2[nH]ncc2C(=O)OC)cc1	·	·	·	11
